This is part of a sample that, as a whole, favours compounds with a hit. Of some 83,000 tested, about 20% had one in any assay.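 Interpretation: 100, growth as untreated; towards 0, rising growth inhibition; 0, no net growth; 0 to -100, cell death. Compounds scoring below 10 were considered active.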 Unmarked numbers belong to inactive results. Active and inactive are the calls of the source.
Experiments:
Assay in all cases: NCI-60 one-dose screen, 48 h (100 = growth as untreated, 0 = no growth, -100 = all killed)
Settings in all cases: 10 µM
DU-145 prostate = tested on: DU-145 prostate
K-562 leukemia = tested on: K-562 leukemia
MALME-3M melanoma = tested on: MALME-3M melanoma
MDA-MB-231 breast = tested on: MDA-MB-231 breast
RXF 393 renal = tested on: RXF 393 renal
SF-268 CNS = tested on: SF-268 CNS
SF-295 CNS = tested on: SF-295 CNS
SF-539 CNS = tested on: SF-539 CNS
UACC-257 melanoma = tested on: UACC-257 melanoma
M14 melanoma = tested on: M14 melanoma
HCT-15 colon = tested on: HCT-15 colon
HT29 colon = tested on: HT29 colon
SNB-75 CNS = tested on: SNB-75 CNS
SNB-19 CNS = tested on: SNB-19 CNS
U251 CNS = tested on: U251 CNS
PC-3 prostate = tested on: PC-3 prostate
SK-MEL-5 melanoma = tested on: SK-MEL-5 melanoma
UACC-62 melanoma = tested on: UACC-62 melanoma
LOX IMVI melanoma = tested on: LOX IMVI melanoma
SK-MEL-28 melanoma = tested on: SK-MEL-28 melanoma

Compound	growth (DU-145 prostate)	growth (K-562 leukemia)	growth (MALME-3M melanoma)	growth (MDA-MB-231 breast)	growth (RXF 393 renal)	growth (SF-268 CNS)	growth (SF-295 CNS)	growth (SF-539 CNS)	growth (UACC-257 melanoma)	growth (M14 melanoma)	growth (HCT-15 colon)	growth (HT29 colon)	growth (SNB-75 CNS)	growth (SNB-19 CNS)	growth (U251 CNS)	growth (PC-3 prostate)	growth (SK-MEL-5 melanoma)	growth (UACC-62 melanoma)	growth (LOX IMVI melanoma)	growth (SK-MEL-28 melanoma)
CCC1(C)OC(=O)NC1=O (stereo not given)	111%	91.7%	106%	109%	121%	103%	103%	99.1%	90.9%	97.2%	100%	99.9%	100%	108%	99%	79.3%	98.2%	103%	94.3%	108%
CCCCCCCC/C=C/CCCCCCCCC1=NCCN1CCO	84.7%	-11.8% (active)	85.8%	68.3%	56.8%	77.3%	39.6%	75.6%	83.5%	74%	59.2%	19.7%	57.3%	92.8%	54.1%	46.2%	85.6%	90.5%	-7.51% (active)	90.5%
CN1CCN(c2nc(-c3cccnc3)nc3sc4c(c23)CCCCCC4)CC1	98.9%	13.6%	106%	78.9%	79.4%	80.3%	75.6%	93.3%	102%	101%	93.2%	91.3%	67.4%	101%	72.3%	66.7%	87.9%	103%	78.6%	99.7%
O=C1/C(=C/c2ccc([N+](=O)[O-])s2)Oc2ccc(Cl)cc21	-73.5% (active)	-11.2% (active)	-56.8% (active)	-57% (active)	-63.9% (active)	-57.9% (active)	-16.2% (active)	-91.3% (active)	-54.5% (active)	-44.4% (active)	-40% (active)	-36.1% (active)	-15% (active)	7.13% (active)	-65.4% (active)	-48% (active)	-88.7% (active)	-82.4% (active)	-70.1% (active)	-56.8% (active)
COc1ccc(-c2cc(/C=C3\C(=O)Nc4cc(Cl)ccc43)[nH]n2)cc1OC	96.4%	33.1%	37.7%	78.2%	73.1%	74.4%	47.6%	69.1%	114%	68%	51.2%	32.2%	47.1%	87%	75.7%	58.5%	64.8%	56.9%	52.9%	74.6%
CCCc1c(C)nc2scc(-c3ccc(Cl)cc3)n2c1=O	105%	99.3%	116%	109%	92.7%	98.3%	105%	101%	110%	107%	101%	101%	97.9%	105%	97.2%	97.3%	99.1%	100%	95.8%	112%
CCCCCC(=O)N1c2ccccc2NC2=C(C(=O)CC(c3ccc(OC)c(OC)c3)C2)C1c1ccc(C(F)(F)F)cc1 (stereo not given)	85%	28.4%	84.3%	69%	1.04% (active)	57.3%	36.1%	80.7%	41.8%	58.3%	60.6%	88%	82.7%	58.1%	49.5%	16.4%	18.8%	53.9%	60.8%	86.7%
Cc1cc(Nc2cccc(F)c2)nc(NCc2ccccc2)n1	22.8%	13.3%	43.9%	20.9%	76.6%	40.4%	16.7%	56.8%	29.8%	28.5%	15.6%	22.8%	50.5%	29.4%	11.7%	1.49% (active)	33.9%	16.7%	18.2%	43.9%
